Reference: the supplement of paper PMC9433436
± gives the standard deviation of the averaged measurements. In all, about 4,100 sequences were measured (“relative kcat/Km (krel) vs genomic leader AAAGAU”: median about 1.7, highest 2% from about 6.5 on). The sample holds the highest values, similar sequences and a random draw of the others, so the mix is not that of the screen.

Target: T1, E. coli RNase P holoenzyme (M1 P RNA + rnpA protein) (UniProt P0A7Y8)
T1 sequence: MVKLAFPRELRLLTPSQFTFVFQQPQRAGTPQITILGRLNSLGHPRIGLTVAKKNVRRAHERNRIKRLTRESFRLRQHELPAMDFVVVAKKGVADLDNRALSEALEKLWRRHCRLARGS
Test: relative kcat/Km (krel) vs genomic leader AAAGAU (relative (reference leader = 1)); higher = faster RNase P cleavage
Procedure: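 HTS-Kin: a pool of ptRNA-Met (21C construct) with all 4096 combinations of 5' leader nucleotides N(-6) to N(-1) was processed in vitro by E. coli RNase P (P RNA + rnpA/C5 protein) under multiple-turnover conditions at 37 C, pH 8, 17.5 mM MgCl2. Residual substrate was Illumina-sequenced at several fractions reacted, and relative kcat/Km (krel) was computed by internal competition kinetics, calibrated to the genomic leader (AAAGAU = 1). The listed hexamer is the varied N(-6)..N(-1) leader (DNA letters), and it sits between a fixed 5' stem-loop flank (GCAUGCACGAAAGUGCGUGCUAUGAA) and the mature tRNA-Met starting GGCUACGUAGCUCAGUUGG. Two technical replicates are averaged.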

[1] = fraction of substrate reacted: ~26-29% (28.66% repeat 1, 26.4% repeat 2)
[2] = fraction of substrate reacted: ~9-10% (9.79% repeat 1, 9.1% repeat 2)
[3] = fraction of substrate reacted: ~13-16% (15.68% repeat 1, 13.17% repeat 2)

Row | Sequence | relative kcat/Km [1] | relative kcat/Km [2] | relative kcat/Km [3]
1 | TTCCTG | 1.68 ± 1.1 | – | –
2 | CCCGCC | 4.94 ± 1.9 | 2.78 ± 0.39 | 4.24 ± 2
3 | CCCTTT | 5.02 ± 2 | 2.73 ± 0.52 | 3.73 ± 1.1
4 | TTTGCC | 2.42 ± 0.16 | 1.81 ± 0.95 | 1.79 ± 0.37
5 | CGGACG | 0.906 ± 0.41 | 1.05 ± 1.1 | –
6 | CACATC | 5.53 ± 2.1 | 2.93 ± 1 | 3.64 ± 0.86
7 | GTCCAA | 7.96 ± 3 | 3.74 ± 1.3 | 4.92 ± 0.95
8 | GGTCTT | 1.72 ± 0.37 | – | 1.32 ± 0.41
9 | GTCGAC | 9.01 ± 3.7 | 3.76 ± 0.29 | 5.92 ± 1.9
10 | TCCTAG | 6.01 ± 2.7 | 2.56 ± 0.72 | 3.4 ± 0.46
11 | CCCTCA | 3.95 ± 0.28 | 2.47 ± 1.3 | 3.63 ± 0.37
12 | TCCATA | 6.71 ± 2.6 | 4.06 ± 1.5 | 4.66 ± 0.32
13 | AACAGA | 5.65 ± 2.1 | 3.71 ± 2.3 | 4.083 ± 0.036
14 | AACTAA | 6.5 ± 3.1 | 2.93 ± 0.16 | 4.29 ± 1.7
15 | CACTGT | 1.51 ± 1.1 | 1.07 ± 0.037 | 0.947 ± 0.35
16 | TTCCAG | 5.49 ± 1.9 | 2.51 ± 1.5 | 3.27 ± 0.64
17 | ACTGGA | – | 0.346 ± 0.015 | –
18 | CATCAA | 4.59 ± 1.9 | 2.69 ± 0.095 | 3.35 ± 0.32
19 | TCCGCC | 7.97 ± 3.5 | 4.39 ± 0.68 | 5.9 ± 0.79
20 | GGCGAA | 3.85 ± 1.4 | 2.38 ± 1.1 | 2.86 ± 0.39
21 | AATGTT | 1.29 ± 0.62 | 0.792 ± 0.16 | 0.821 ± 0.55
22 | CATTCA | 2.76 ± 0.83 | 2.03 ± 0.96 | 2.26 ± 0.27
23 | AGTTAG | 4.77 ± 1.3 | 2.06 ± 1.1 | 2.34 ± 0.29
24 | ATCACT | 4.98 ± 2 | 3 ± 0.43 | 3.58 ± 1.1
25 | AGTTAC | 7.26 ± 2.7 | 3.18 ± 1.6 | 5.31 ± 0.22

Row | Sequence | relative kcat/Km [1] | relative kcat/Km [2] | relative kcat/Km [3]
26 | TCTCGG | 1.04 ± 0.15 | 1.19 ± 1.1 | 0.684 ± 0.45
27 | AATGAA | 2.72 ± 0.88 | 2.18 ± 1.1 | 2.14 ± 0.073
28 | CAAAAC | 2.51 ± 0.41 | 1.4 ± 0.17 | 1.59 ± 0.4
29 | CGCTAA | 5.96 ± 2.3 | 3.07 ± 0.43 | 3.99 ± 1.2
30 | CACCTA | 3.68 ± 1.3 | 2.32 ± 0.25 | 2.44 ± 0.4
31 | AGATGT | 1.84 ± 1.7 | 0.906 ± 0.45 | –
32 | CGCTAG | 3.4 ± 0.31 | 2.34 ± 1.3 | 2.43 ± 1
33 | GTCAGA | 9.06 ± 3.4 | 3.33 ± 0.28 | 5.57 ± 1.1
34 | TCCCGT | 1.86 ± 0.041 | – | –
35 | CTCAAT | 7.66 ± 3.5 | 4.23 ± 0.85 | 5.46 ± 1.7
36 | TTCCAC | 9.46 ± 4.2 | 5.3 ± 2 | 6.51 ± 1.3
37 | GTATAC | 6.65 ± 2.7 | 3.66 ± 2.2 | 4.72 ± 0.97
38 | GATAAA | 3.8 ± 1.4 | 1.84 ± 0.48 | 2.34 ± 0.5
39 | CCGCGC | 1.76 ± 0.15 | 2.23 ± 0.85 | 1.53 ± 0.98
40 | CCACAC | 3.97 ± 1.5 | 1.98 ± 0.78 | 2.63 ± 0.9
41 | GACTAA | 8.21 ± 3.3 | 4.15 ± 1.9 | 5.64 ± 1.3
42 | CCTTTA | 2.25 ± 0.99 | 1.51 ± 0.63 | 1.47 ± 0.27
43 | AACCGA | 4.66 ± 1.2 | 2.67 ± 0.52 | 3.23 ± 0.34
44 | GACAAG | 4.06 ± 0.99 | 2 ± 1.4 | 2.152 ± 0.02
45 | CTCTCG | 3.31 ± 0.37 | 1.91 ± 1.5 | 1.68 ± 0.37
46 | CGTCAA | 5.08 ± 1.4 | 1.61 ± 0.25 | 3.42 ± 0.92
47 | GGCGGT | 1.38 ± 0.92 | – | –
48 | TGCAAT | 1.9 ± 0.94 | 0.917 ± 0.7 | 1.18 ± 0.72
49 | GGGCAA | 1.5 ± 0.79 | – | 1 ± 0.65
50 | CTATGT | – | 0.766 ± 0.47 | 1.38 ± 0.98

Row | Sequence | relative kcat/Km [1] | relative kcat/Km [2] | relative kcat/Km [3]
51 | ATCTTG | 2.716 ± 0.019 | – | 1.15 ± 0.053
52 | GGGACA | 1.2 ± 0.15 | 1.4 ± 1.2 | 0.801 ± 0.45
53 | TCAAAA | 2.89 ± 1.2 | 2.12 ± 1.1 | 1.64 ± 0.34
54 | GTATCT | 4.66 ± 1.9 | 2.3 ± 0.54 | 3.23 ± 0.87
55 | GCTGTC | 0.9566 ± 0.0067 | 1.58 ± 0.93 | 0.624 ± 0.091
56 | CTCGCT | 3.67 ± 0.94 | 1.9 ± 0.4 | 2.61 ± 0.72
57 | TAATGG | – | 0.461 ± 0.18 | –
58 | TGTTAT | 6.81 ± 2.8 | 3.17 ± 1.4 | 4.69 ± 0.22
59 | ATGCCG | 0.567 ± 0.043 | – | –
60 | TTCGTG | 2.01 ± 0.17 | – | 0.287 ± 0.27
61 | TGTTGC | 4.88 ± 1.9 | 2.72 ± 0.32 | 2.95 ± 0.082
62 | TGCTGA | 2.71 ± 1 | 1.907 ± 0.0028 | 1.69 ± 0.5
63 | TAAAGA | 3.01 ± 1.7 | 1.01 ± 0.34 | 1.61 ± 0.79
64 | GTCTCT | 7.16 ± 1.8 | 4.15 ± 1.8 | 5.51 ± 0.37
65 | CATTAG | 4.08 ± 1.1 | 2.22 ± 1.2 | 2.26 ± 0.59
66 | TTATAA | 6.51 ± 2.4 | 3.65 ± 1.4 | 4.53 ± 0.46
67 | ATCATT | 6.49 ± 2.6 | 3.39 ± 1.4 | 4.551 ± 0.032
68 | TTTTCC | 3.22 ± 0.98 | 2.77 ± 1.4 | 2.75 ± 0.3
69 | TACGAC | 7.61 ± 3.2 | 3.699 ± 0.0078 | 5.54 ± 1.6
70 | GACGAC | 7.89 ± 2.8 | 3.35 ± 0.49 | 5.87 ± 1.6
71 | CTCCGG | 1.27 ± 0.5 | 1.38 ± 0.85 | 0.916 ± 0.46
72 | CACTGC | 6.06 ± 1.9 | 3.89 ± 1.6 | 4.53 ± 1.3
73 | CTACTC | 2.14 ± 0.28 | 2.13 ± 1.3 | 1.61 ± 0.43
74 | GCGAAA | 2.16 ± 0.076 | 2.4 ± 0.62 | 1.36 ± 0.072
75 | ACGCAC | 3.59 ± 1.2 | 1.83 ± 0.3 | 2.12 ± 0.95

Row | Sequence | relative kcat/Km [1] | relative kcat/Km [2] | relative kcat/Km [3]
76 | AAGCAT | 3.28 ± 1.9 | 2.34 ± 0.52 | 2.87 ± 1
77 | ACTCGT | 2.02 ± 1.7 | – | –
78 | GAGAAA | 3.4 ± 0.98 | 2.38 ± 1.1 | 3.13 ± 0.99
79 | ATCGGA | 1.28 ± 1.1 | 0.168 ± 0.15 | 0.728 ± 0.66
80 | AAATCT | 2.8 ± 0.68 | 1.86 ± 0.61 | 2.09 ± 0.095
81 | AACTGG | 0.249 ± 0.046 | – | –
82 | ATCTTT | 6.67 ± 2.8 | 3.55 ± 1.4 | 4.27 ± 0.42
83 | TTCCAA | 8.56 ± 3.5 | 4.78 ± 1.8 | 6.03 ± 0.65
84 | TACTCC | 6.63 ± 2.8 | 3.23 ± 0.81 | 5.06 ± 1
85 | CACGCA | 4.91 ± 1.6 | 2.14 ± 0.48 | 3.31 ± 1.5
86 | GACGCA | 5.24 ± 1.8 | 3.33 ± 1.3 | 3.62 ± 0.97
87 | TTGCTA | 2.24 ± 0.7 | 2.11 ± 1.3 | 1.43 ± 0.11
88 | CACAGT | 1.95 ± 1.9 | – | –
89 | CTGACC | 1.2 ± 0.63 | – | 0.599 ± 0.52
90 | CTCAGC | 7.11 ± 2.5 | 4.51 ± 1.9 | 5.37 ± 1.6
91 | AGCCAT | 4.77 ± 2 | 3.54 ± 1.2 | 3.08 ± 0.86
92 | ACCCAA | 4.83 ± 1.9 | 2.3 ± 0.84 | 2.69 ± 0.25
93 | ATCCCA | 3.52 ± 0.92 | 2.69 ± 1.7 | 2.52 ± 0.24
94 | AGCCTA | 2.57 ± 0.69 | 2.05 ± 0.87 | 1.97 ± 0.57
95 | GGATAT | 3.4 ± 1.9 | 1.83 ± 0.13 | 2.63 ± 0.49
96 | AATTTT | 3.35 ± 1 | 2.36 ± 0.95 | 2.45 ± 0.43
97 | TACGTT | 2.61 ± 1 | 1.82 ± 0.88 | 1.95 ± 0.067
98 | GTATTT | 5.37 ± 1.9 | 3.06 ± 2 | 3.71 ± 0.4
99 | GCGGCA | – | – | 0.64 ± 0.26
